Wnt bcat act: Wnt/beta-catenin pathway activators, primary screen, cell-based, plate reader, single point | activation, % at 9.35 µM | hit rate 1.2% among 300,000 | Wnt/beta-catenin reporter cell assay, activator; in the data active = activation above about 30%, passing the limit was not always enough;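 note: 0% = neutral control wells and 100% = positive control wells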
MITF act: activators of MITF-driven TRPM1 promoter reporter, primary screen, cell-based, SK-MEL-5, luciferase, single point | AID 588334, 2011 | SK-MEL-5 TRPM1-promoter luciferase, 24 h; % of positive control, neutral wells = 0 | activation, % at 12.5 µM | hit rate 0.75% among 300,000;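 active = mean activation of at least 80% with every replicate also reaching 80%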;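 note: 0% = neutral control wells and 100% = parthenolide positive control wells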
CFTR F508del cor: F508del CFTR correction, initial screen, CFBE line, single point; CFBE cells, YFP halide quenching; stimulated with forskolin plus potentiator P3; % fluorescence drop versus neutral controls; activity (quench increase), % at 7.58 µM; hit rate 0.36% among 350,000; AID 720511, 2013;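 active = mean added fluorescence quench of at least 8% versus neutral control, with both replicates also reaching 8%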;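 note: cells transiently co-express mutant CFTR-F508del with the halide-sensitive YFP; corrector assay measuring rescue of mutant channel to the surface after 24 h compound exposure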
INS-1E GSIS act: GLuc luminescence reporter in INS-1E cells, primary screen for activators of glucose-dependent secretion of insulin; hit rate 0.61% among 370,000; activation, % at 16.6 µM; INS-1E GLuc reporter insulin secretion, 2-3 h; AID 743287, 2014;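 active = lowest replicate activation of at least 40%, so every replicate reaches that level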;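 note: 0% = median of neutral control wells and 100% = median of IBMX positive control wells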
Env fusion inh: inhibitors of HIV-1 Env-driven cell-cell fusion, primary screen, HeLa-JRFL effector, CEM21 target cells, luciferase. inhibition, % at 12.3 µM. hit rate 1.1% among 360,000;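 active = mean replicate inhibition score of at least 50 and every replicate individually at or above 50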;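 note: 0% = plate neutral controls and 100% = maraviroc near 300 nM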
* = called active by the depositor; ? = inconclusive; . = no result shown; [ ] = dose if it differs, or a comment. A selection: hits, their analogues and other compounds. The true share with any hit is near 2.7%.

SMILES	Wnt bcat act	MITF act	CFTR F508del cor	INS-1E GSIS act	Env fusion inh
O=S(=O)(c1ccccc1)N1CCN(c2nc3ccccc3s2)CC1	.	44	.	.	-59
O=C(COC(=O)CCC(=O)c1cccs1)NCc1ccc(Cl)cc1	4	-3	-1	10	20
C[C@H](CO)N1C[C@H](C)[C@@H](CN(C)Cc2ccccc2)Oc2c(NC(=O)c3cnccn3)cccc2C1=O	.	.	1	11	-5[16.7 µM]
CC1CCc2nc(N)c(C#N)c(-c3cccnc3)c2C1 (stereo not given)	-12	-2	-3	16	29
CCOC(=O)N=Nc1c2ccccc2c2nc3no[nH]c3nc12	-1	-103	.	-14	76*
O=C(C1CC1)N1CC[C@@H]2[C@H]1c1cc(-c3cccc(F)c3)ccc1N[C@@H]2CO	.	.	1	-36	.
C[C@H](O)C#Cc1ccc2c(c1)O[C@H](CN(C)C(=O)CC1CC1)[C@@H](C)CN([C@H](C)CO)S2(=O)=O	.	.	1	16	-46[16.7 µM]
C[C@H](CO)N1C[C@H](C)[C@@H](CN(C)C)Oc2ccc(NC(=O)Nc3ccc4c(c3)OCO4)cc2CC1=O	.	.	0	-1	.
COc1ccccc1C(=O)Nc1onc(C)c1C#N	-1	-9	18*	.	-20
CN1C(=O)c2cc(NS(=O)(=O)c3ccccc3F)ccc2OC[C@@H]2O[C@H](CC(=O)NC3Cc4ccccc4C3)CC[C@H]21	.	.	.	-13	-2[16.7 µM]
C[C@H](CO)N1C[C@H](C)[C@H](CN(C)Cc2ccc(C(=O)O)cc2)OCCCC[C@H](C)Oc2ccc(NC(=O)CCC(F)(F)F)cc2C1=O	.	.	-3	5	4[16.7 µM]
COc1cc(SC)ccc1C(=O)Nc1ncc(Cl)cc1Cl	70*	16	1	6	-22
CCOc1cc(/C=N/NC(=O)CN2CCOCC2)ccc1OCc1ccccc1	.	-4	.	4	-14
CCCN1C[C@@H](C)[C@H](OC)CN(C)C(=O)c2ccc(NC(=O)Nc3ccccc3F)cc2OC[C@@H]1C	.	.	-3	-19	.
O=C(C[C@@H]1C=C[C@H](NC(=O)c2ccccc2)[C@H](CO)O1)NCc1ccc(Oc2ccccc2)cc1	.	.	3	5	61*[16.7 µM]
Cc1ccccc1S(=O)(=O)N1CC[C@@H]2[C@H]1c1cc(-c3ccc(C#N)cc3)ccc1N[C@@H]2CO	.	.	1	9	.
CC(=O)c1ccc(NC(=O)Nc2ccncc2)cc1	6	46	-2	-3	7
Cn1cnc([N+](=O)[O-])c1S(=O)(=O)c1cccc(Cl)c1	-15	-15	3	104*	27
Cc1c(Cc2ccccc2)sc(NC(=O)c2ccco2)c1C(N)=O	.	54	.	86*	.
CCOc1cc(/C=N/NC(=O)c2ccc(CN3CCOCC3)cc2)ccc1OCc1ccccc1	.	-28	.	-19	56*
Cc1occc1C(=O)N/N=C/c1ccccc1[N+](=O)[O-]	44*	.	1	.	-61
N#Cc1ccccc1NC(=O)COc1ccc2c(c1)OCO2	18	120*	3	10	-38
Cn1cnc(S(=O)(=O)N2C[C@@H](O)COC[C@@H]3O[C@H](CC(=O)NC4Cc5ccccc5C4)CC[C@H]32)c1	.	.	0	3	-14[16.7 µM]
Fc1ccccc1Cn1nnc(-c2ccc3c(c2)OCO3)n1	71*	67	.	.	-112
Cc1c2cc(O)c(=O)cc-2oc2cc(O)c(O)cc12	-4	-26	17*	7	.
SMILES	Wnt bcat act	MITF act	CFTR F508del cor	INS-1E GSIS act	Env fusion inh
COc1ccc2c3c(n(C)c2c1)[C@@H](CO)N(CC1CCOCC1)CC31CN(CC2CCOCC2)C1	.	.	-2	8	.
O=C(NCC1OCCc2ccccc21)c1ccc(NC(=O)c2ccc(Cl)cc2)cc1 (stereo not given)	-8	-70	.	249*	?
CCOc1ccc(N2CC(NS(=O)(=O)c3cccs3)CC2=O)cc1 (stereo not given)	2	-2	-1	-5	56*
c1ccc(Nc2scc(-c3ccccc3)[n+]2Cc2ccco2)cc1	53*	72	-2	0	-89
O=C(CC(=O)c1ccccc1)Nc1cccnc1	20	21	-5	3	4
COc1ccc(NC(=O)N(C)C[C@H]2Oc3ccc(NC(=O)NC4CCCCC4)cc3CC(=O)N([C@H](C)CO)C[C@H]2C)cc1	.	.	-2	11	2[16.7 µM]
COC(=O)C1=C(C)Nc2nc3ccccc3n2C1c1cc(OC)c(OC)c(OC)c1 (stereo not given)	44*	.	1	-5	16
CCOc1ccc(S(=O)(=O)N2CCN(C(=O)CN3C(=O)NC(C)(C)C3=O)CC2)cc1	47*	8	-2	21	.
CCOC(=O)c1oc2nc3c(cc2c1N)CCCC3	37*	.	-2	-7	-63
